Data reported in PubChem BioAssay (EPA / NIEHS).
Inconclusive results are not listed. Calls of active or inactive are those of the source. Rule for the calls, unless noted: active = hit-call score of the fitted dose curve at least 0.9, where 1 is the maximum; inconclusive = response in the unintended direction; inactive = score below 0.9.

Target: THRB (gene 7068) (UniProt P10828)
Test: TOX21_TRB_COA_Agonist_Followup_ratio: Tox21 Thyroid Hormone Receptor beta Agonism through Coactivator Recruitment Follow-Up Assay, Ratio (AID 2283963; active = hit-call score of the fitted dose curve at least 0.9, where 1 is the maximum; inactive = score below 0.9)
How it was run: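 GST-TRb LBD 5.0 nM + 0.10% BSA + cpd; add fluorescein-SRC-2 200 nM / Tb anti-GST Ab 2 nM; TR-FRET ex 340, em 520:495; norm DMSO 0%, T3 100%.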

Chain of THRB (gene 7068) (P10828 whole entry, looked up): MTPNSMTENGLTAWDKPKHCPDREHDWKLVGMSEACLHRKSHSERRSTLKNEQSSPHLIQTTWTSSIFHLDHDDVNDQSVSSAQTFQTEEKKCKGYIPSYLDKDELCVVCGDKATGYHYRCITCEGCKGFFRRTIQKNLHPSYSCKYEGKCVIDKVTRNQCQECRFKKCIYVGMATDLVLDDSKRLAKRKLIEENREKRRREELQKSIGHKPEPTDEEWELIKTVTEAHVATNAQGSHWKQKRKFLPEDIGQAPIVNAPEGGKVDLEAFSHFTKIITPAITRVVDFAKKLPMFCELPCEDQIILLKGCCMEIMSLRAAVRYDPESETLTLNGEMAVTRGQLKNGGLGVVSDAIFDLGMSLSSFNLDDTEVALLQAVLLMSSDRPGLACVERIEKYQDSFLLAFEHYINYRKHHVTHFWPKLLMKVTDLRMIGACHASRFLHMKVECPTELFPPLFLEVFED

Row | SMILES | outcome
1 | C[C@H](CCC(=O)NCC(=O)O)[C@H]1CC[C@H]2[C@@H]3[C@H](O)C[C@@H]4C[C@H](O)CC[C@]4(C)[C@H]3C[C@H](O)[C@]12C | inactive
2 | CC(=O)Nc1ccc(C(=O)CCl)cc1 | inactive
3 | O=Cc1ccccc1S(=O)(=O)O | inactive
4 | Cc1cc(C)nc(NS(=O)(=O)c2ccc(N)cc2)n1 | inactive
5 | OCCCCC(O)CO (stereo not drawn) | inactive

Target: Retinoic acid receptor RXR-alpha (Homo sapiens) (UniProt P19793)
Sequence (P19793 whole entry, looked up): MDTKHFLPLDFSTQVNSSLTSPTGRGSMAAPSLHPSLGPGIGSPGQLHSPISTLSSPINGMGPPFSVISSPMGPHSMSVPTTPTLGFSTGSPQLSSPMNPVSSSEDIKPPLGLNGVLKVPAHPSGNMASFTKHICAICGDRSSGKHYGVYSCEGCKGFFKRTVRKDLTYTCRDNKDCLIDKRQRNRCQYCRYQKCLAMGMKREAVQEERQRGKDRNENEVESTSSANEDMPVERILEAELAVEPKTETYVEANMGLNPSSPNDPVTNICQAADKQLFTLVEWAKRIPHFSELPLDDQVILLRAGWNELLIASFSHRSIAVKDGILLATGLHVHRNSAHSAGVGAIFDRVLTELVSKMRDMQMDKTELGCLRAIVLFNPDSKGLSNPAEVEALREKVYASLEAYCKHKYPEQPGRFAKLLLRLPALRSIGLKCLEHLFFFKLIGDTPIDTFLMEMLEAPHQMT
Test: TOX21_TR_RXR_BLA_Agonist_Followup_ratio: Tox21 Thyroid Hormone Receptor beta Retinoid X Receptor alpha (RXRa) Agonism Beta-lactamase (BLA) Follow-Up Assay, Ratio (AID 2283968)
How it was run: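 RXRa-UAS-bla HEK293T cells (GAL4 beta-lactamase reporter) were treated with compounds at 11 concentrations in triplicate for 16 h at 37C/5% CO2, then loaded with CCF4-AM substrate for 2 h at room temperature; activity is the 460:530 nm ratio versus DMSO baseline.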

Row | SMILES | outcome
6 | N[C@@H](Cc1cc(I)c(Oc2cc(I)c(O)c(I)c2)c(I)c1)C(=O)O | inactive
7 | C[C@H](CCC(=O)NCC(=O)O)[C@H]1CC[C@H]2[C@@H]3[C@H](O)C[C@@H]4C[C@H](O)CC[C@]4(C)[C@H]3C[C@H](O)[C@]12C | inactive
8 | O=Cc1ccccc1S(=O)(=O)O | inactive
9 | Cc1cc(C)nc(NS(=O)(=O)c2ccc(N)cc2)n1 | inactive
10 | OCCCCC(O)CO (stereo not drawn) | inactive

Test system: not listed separately
Test: TOX21_TR_RXR_BLA_Agonist_Followup_viability: Viability Assessment in the Tox21 Thyroid Hormone Receptor beta Retinoid X Receptor alpha (RXRa) Agonism Beta-lactamase (BLA) Follow-Up Assay (AID 2283970)
How it was run: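 RXRa-UAS-bla HEK293T cells seeded at 2,500/well in phenol red-free DMEM with 2% charcoal-stripped FBS, exposed to compound 16h at 37C/5% CO2 in qHTS. Viability read by CellTiter-Glo ATP luminescence; bidirectional fitting against DMSO baseline, signal loss indicating cytotoxicity.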

Row | SMILES | outcome | AC50
11 | N[C@@H](Cc1cc(I)c(Oc2cc(I)c(O)c(I)c2)c(I)c1)C(=O)O | inactive | 
12 | C[C@H](CCC(=O)NCC(=O)O)[C@H]1CC[C@H]2[C@@H]3[C@H](O)C[C@@H]4C[C@H](O)CC[C@]4(C)[C@H]3C[C@H](O)[C@]12C | inactive | 
13 | CC(=O)Nc1ccc(C(=O)CCl)cc1 |  | 69.1 µM (active)
14 | O=Cc1ccccc1S(=O)(=O)O | inactive | 
15 | Cc1cc(C)nc(NS(=O)(=O)c2ccc(N)cc2)n1 | inactive | 

Test system: DIO1 (gene 1733)
Test: CCTE_GLTED_hDIO1: CCTE's human Deiodinase 1 (DIO1) Inhibition Assay, Great Lakes Toxicology and Ecology Division (GLTED) Lab (AID 2283987);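 note: isolated human DIO1 enzyme in a cell-free setup rather than cells; enzyme activity read as free iodide liberated from substrate via Sandell-Kolthoff colorimetry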
Experimental: CCTE_GLTED_hDIO1 is a cell-free, single-readout assay designed to test the inhibitory activity of chemicals toward human iodothyronine Deiodinase type 1 (DIO1) enzyme. Enzyme is incubated in presence of test chemical for 3 hours during which uninhibited enzyme liberates free iodide from substrate. Free iodide is measured in a second step using the Sandell-Kolthoff method.CCTE_GLTED_hDIO1 is the assay component measured from the CCTE_GLTED_hDIO1 assay. It is designed to make measurements of enzyme activity, a form of enzyme reporter, as detected with absorbance signals by spectrophotometry.Data from the assay component CCTE_GLTED_hDIO1 was analyzed into 1 assay endpoint. This assay endpoint, CCTE_GLTED_hDIO1, was analyzed in the positive analysis fitting direction relative to DMSO as the negative control and baseline of activity. Using a type of enzyme reporter, loss-of-signal activity can be used to understand changes in the enzymatic activity as they relate to the gene DIO1. Furthermore, this assay endpoint can be referred to as a primary readout, because the performed assay has only produced 1 assay endpoint. To generalize the intended target to other relatable targets, this assay endpoint is annotated to the 'deiodinase' intended target family, where the subfamily is 'deiodinase Type 1'.
[…] assay, developed at Great Lakes Toxicology and Ecology Division (GLTED) within the EPA's Center for Computational Toxicology and Exposure (CCTE), is designed to test the chemicals' ability to inhibit DIO1. Assay is based on iodide release measured by the Sandell-Kolthoff method and is run in 96-well plate format with assay plates run in triplicate (n=3). The method used for the deiodinase assay was largely based on Renko et al. (2012, 2015). These works describe the utilization of the SK reaction to measure deiodinase-liberated iodide in a 96-well-plate format. The SK reaction is based on the reduction of the yellow-colored cerium IV to the non-colored cerium III by arsenic, with the rate of this reaction increased in the presence of iodide in a concentration-dependent manner (Sandell and Kolthoff, 1937). Iodinated test chemicals can interfere as competitive inhibitors, or if the stock chemical has contaminating free-iodide present. Other chemicals, e.g.: nitrite, iron, and thiocyanate can interfere with the Sandell-Kolthoff reaction (see Sandell and Kolthoff, 1937).

Row | SMILES | AC50
16 | CCOc1ccc(N=Nc2ccc(C=Cc3ccc(N=Nc4ccc(OCC)cc4)cc3S(=O)(=O)O)c(S(=O)(=O)O)c2)cc1 | 0.72 µM (active)
17 | CC(C)CCCCCCCCCCCCCCC(=O)O | 72.8 µM (active)
18 | CCCCC(CC)COC(=O)c1ccc(O)cc1 (stereo not drawn) | 85.4 µM (active)
19 | Oc1ccc2cc(SSc3ccc4cc(O)ccc4c3)ccc2c1 | 2.62 µM (active)
20 | CCCCCCCCC=CCCCCCCCC1=NCCN1CCO | 36.3 µM (active)
21 | C=C1CC[C@H](O)C/C1=C/C=C1\CCC[C@]2(C)[C@@H]([C@H](C)/C=C/[C@H](C)C(C)C)CC[C@@H]12 | 19.8 µM (active)
22 | CCCCCCCCCCCCCCN(CCO)CCO | 30.6 µM (active)

Target: Nucleoli Translocation, AR (gene 367) (UniProt P10275)
Sequence (P10275 whole entry, looked up): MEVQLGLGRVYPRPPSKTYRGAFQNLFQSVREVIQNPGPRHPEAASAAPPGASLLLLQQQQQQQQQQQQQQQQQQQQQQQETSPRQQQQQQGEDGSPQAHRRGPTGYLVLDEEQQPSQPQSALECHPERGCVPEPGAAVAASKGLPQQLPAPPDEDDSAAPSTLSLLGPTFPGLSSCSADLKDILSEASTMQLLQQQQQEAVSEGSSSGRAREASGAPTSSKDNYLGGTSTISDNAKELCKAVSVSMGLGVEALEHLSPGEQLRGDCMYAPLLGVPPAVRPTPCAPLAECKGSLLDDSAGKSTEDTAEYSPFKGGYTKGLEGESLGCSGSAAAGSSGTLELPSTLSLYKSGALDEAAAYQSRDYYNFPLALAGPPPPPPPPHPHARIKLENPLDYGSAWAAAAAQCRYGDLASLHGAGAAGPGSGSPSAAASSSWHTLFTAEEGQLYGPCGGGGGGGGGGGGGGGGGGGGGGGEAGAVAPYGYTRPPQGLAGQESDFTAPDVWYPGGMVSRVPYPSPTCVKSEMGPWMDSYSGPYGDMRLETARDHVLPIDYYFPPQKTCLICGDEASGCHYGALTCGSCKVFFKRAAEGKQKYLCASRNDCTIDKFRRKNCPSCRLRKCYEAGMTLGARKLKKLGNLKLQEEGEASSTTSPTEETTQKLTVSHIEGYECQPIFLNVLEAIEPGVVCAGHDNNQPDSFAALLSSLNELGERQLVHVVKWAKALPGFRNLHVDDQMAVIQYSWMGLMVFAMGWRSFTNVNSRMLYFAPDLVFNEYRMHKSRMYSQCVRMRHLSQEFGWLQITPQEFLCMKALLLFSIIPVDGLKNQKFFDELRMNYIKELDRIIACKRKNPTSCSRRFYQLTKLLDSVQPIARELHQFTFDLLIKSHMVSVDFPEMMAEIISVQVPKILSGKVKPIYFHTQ
Test: UPITT_HCI_U2OS_AR_TIF2_Nucleoli_Antagonist: University of Pittsburgh U2OS Androgen Receptor-Transcriptional Intermediary Factor 2 (AR-TIF2) Antagonism High Content Imaging Assay for Nucleoli Translocation (AID 2283997)
How it was run: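 U2OS cells co-expressing red-fluorescent-tagged human AR and green-fluorescent-tagged TIF2, imaged by high-content microscopy for nucleolar red fluorescence. Antagonist mode against DHT; primary screen at 20 uM final (0.2% DMSO).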

Row | SMILES | outcome | AC50
23 | CC(C=O)Cc1ccc(C(C)(C)C)cc1 (stereo not drawn) | inactive | 
24 | CC(C)CCCCCCc1ccc(OCCOCCO)cc1 | inactive | 
25 | CCCCC1CCC(O)CC1 (stereo not drawn) | inactive | 
26 | Nc1ccc(N)c2c1C(=O)c1ccccc1C2=O | inactive | 
27 | CCOC(=O)[C@@H](C)Oc1ccc(Oc2nc3ccc(Cl)cc3o2)cc1 | inactive | 
28 | CC1CCC(C(C)C)C(O)C1 (stereo not drawn) | inactive | 
29 | OCc1cccc(Oc2ccccc2)c1 | inactive | 
30 | CC(=O)O[C@@H]1CC2CCC1(C)C2(C)C (stereo partly drawn) | inactive | 
31 | C[C@H]1O[C@@H](O[C@H]2[C@@H](O)C[C@H](O[C@H]3[C@@H](O)C[C@H](O[C@H]4CC[C@@]5(C)[C@H](CC[C@@H]6[C@@H]5C[C@@H](O)[C@]5(C)[C@@H](C7=CC(=O)OC7)CC[C@]65O)C4)O[C@@H]3C)O[C@@H]2C)C[C@H](O)[C@@H]1O | inactive | 
32 | CC(=O)O[C@H]1C[C@@H]2CC[C@@]1(C)C2(C)C | inactive | 
33 | Cc1ccc(S(=O)(=O)Oc2ccc(N=Nc3ccc(-c4ccc(N=Nc5c(O)ccc6cc(S(=O)(=O)O)cc(S(=O)(=O)O)c56)c(C)c4)cc3C)cc2)cc1 | inactive | 
34 | BrCc1cccc(Oc2ccccc2)c1 | inactive | 
35 | CCc1cc(Cc2cc(CC)cc(C(C)(C)C)c2O)c(O)c(C(C)(C)C)c1 |  | 62.2 µM (active)
36 | CC(=O)C1(C)CC2=C(CCCC2(C)C)CC1C (stereo not drawn) | inactive | 
37 | CCCCCCCCC=CCCCCCCCC1=NCCN1CCO |  | 93 µM (active)
38 | CCCCCCCCSCCO |  | 59 µM (active)
39 | CCc1ccc(O)cc1 | inactive | 

Target: Nucleoli Translocation, AR (gene 367) (UniProt P10275)
Test: UPITT_HCI_U2OS_AR_TIF2_Nucleoli_Agonist: University of Pittsburgh U2OS Androgen Receptor-Transcriptional Intermediary Factor 2 (AR-TIF2) Agonism High Content Imaging Assay for Nucleoli Translocation (AID 2283998)
How it was run: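 Nucleolar translocation of AR-RFP, with TIF2-GFP coexpressed in human osteosarcoma U2OS, imaged by high-content fluorescence. Compounds tested singly at 20 uM final, confirmed in triplicate, then titrated 0.195–50 uM final; gain-of-signal relative to DMSO.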

Row | SMILES | outcome | AC50
40 | CC(C=O)Cc1ccc(C(C)(C)C)cc1 (stereo not drawn) | inactive | 
41 | Nc1ccc(N)c2c1C(=O)c1ccccc1C2=O | inactive | 
42 | CCOC(=O)[C@@H](C)Oc1ccc(Oc2nc3ccc(Cl)cc3o2)cc1 | inactive | 
43 | Cc1ccc(S(=O)(=O)Oc2ccc(N=Nc3ccc(-c4ccc(N=Nc5c(O)ccc6cc(S(=O)(=O)O)cc(S(=O)(=O)O)c56)c(C)c4)cc3C)cc2)cc1 | inactive | 
44 | BrCc1cccc(Oc2ccccc2)c1 | inactive | 
45 | CCc1cc(Cc2cc(CC)cc(C(C)(C)C)c2O)c(O)c(C(C)(C)C)c1 |  | 77.1 µM (active)
46 | CC(=O)C1(C)CC2=C(CCCC2(C)C)CC1C (stereo not drawn) | inactive | 
47 | CCCCCCCCC=CCCCCCCCC1=NCCN1CCO |  | 13.3 µM (active)
48 | CCCCCCCCCCCCCC(=O)OCC(O)CO (stereo not drawn) | inactive | 
49 | CCCCCCCCSCCO | inactive | 

Target: Ratio of Nucleoli Translocation and Cytoplasm, AR (gene 367) (UniProt P10275)
Sequence (P10275 whole entry, looked up): as above
Test: UPITT_HCI_U2OS_AR_TIF2_Nucleoli_Cytoplasm_Ratio_Antagonist: University of Pittsburgh U2OS Androgen Receptor-Transcriptional Intermediary Factor 2 (AR-TIF2) Antagonism High Content Imaging Assay for Ratio of Nucleoli Translocation and Cytoplasm (AID 2283999);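 note: antagonists lower the DHT-driven ratio of nucleolar to cytoplasmic red signal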
How it was run: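 U2OS cells expressing RFP-tagged human AR and GFP-tagged TIF2; compounds tested at 20 uM final (0.2% DMSO) in primary screen, 0.195–50 uM (0.5% DMSO) for concentration response. Readout: nucleolar-to-cytoplasmic red fluorescence ratio by high-content imaging, fitted relative to DHT.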

Row | SMILES | outcome | AC50
50 | CC(C=O)Cc1ccc(C(C)(C)C)cc1 (stereo not drawn) | inactive | 
51 | CC(C)CCCCCCc1ccc(OCCOCCO)cc1 | inactive | 
52 | CCCCC1CCC(O)CC1 (stereo not drawn) | inactive | 
53 | Nc1ccc(N)c2c1C(=O)c1ccccc1C2=O | inactive | 
54 | CCOC(=O)[C@@H](C)Oc1ccc(Oc2nc3ccc(Cl)cc3o2)cc1 | inactive | 
55 | CC1CCC(C(C)C)C(O)C1 (stereo not drawn) | inactive | 
56 | OCc1cccc(Oc2ccccc2)c1 | inactive | 
57 | C[C@H]1O[C@@H](O[C@H]2[C@@H](O)C[C@H](O[C@H]3[C@@H](O)C[C@H](O[C@H]4CC[C@@]5(C)[C@H](CC[C@@H]6[C@@H]5C[C@@H](O)[C@]5(C)[C@@H](C7=CC(=O)OC7)CC[C@]65O)C4)O[C@@H]3C)O[C@@H]2C)C[C@H](O)[C@@H]1O | inactive | 
58 | CC(=O)O[C@H]1C[C@@H]2CC[C@@]1(C)C2(C)C | inactive | 
59 | Cc1ccc(S(=O)(=O)Oc2ccc(N=Nc3ccc(-c4ccc(N=Nc5c(O)ccc6cc(S(=O)(=O)O)cc(S(=O)(=O)O)c56)c(C)c4)cc3C)cc2)cc1 | inactive | 
60 | BrCc1cccc(Oc2ccccc2)c1 | inactive | 
61 | CCc1cc(Cc2cc(CC)cc(C(C)(C)C)c2O)c(O)c(C(C)(C)C)c1 |  | 50 µM (active)
62 | CC(=O)C1(C)CC2=C(CCCC2(C)C)CC1C (stereo not drawn) | inactive | 
63 | CCCCCCCCC=CCCCCCCCC1=NCCN1CCO | inactive | 
